# Measured values as given in PubChem BioAssay (NCI).
# About 83,000 compounds went through this panel and 20% of them were active in at least one assay; those are over-represented in the sample as a whole.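 Treatment: one concentration, 48 hours, 96-well format. Scoring: percent growth, with anything below 10 considered active.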 Unmarked numbers belong to inactive results. Activity calls are given as the source filed them.
# Legend:
# Experiment in all cases: NCI-60 one-dose screen, 48 h (100 = growth as untreated, 0 = no growth, -100 = all killed)
# Conditions in all cases: 10 µM unless noted
# [1] = system: T-47D breast
# [2] = system: BT-549 breast
# [3] = system: MDA-MB-435 melanoma
# [4] = system: SW-620 colon
# [5] = system: MCF7 breast
# [6] = system: HCT-116 colon
# [7] = system: HCC-2998 colon
# [8] = system: KM12 colon
# [9] = system: MDA-MB-468 breast
SMILES,growth [1],growth [2],growth [3],growth [4],growth [5],growth [6],growth [7],growth [8],growth [9]
C#CCOc1cc(N(CC)CC)ccc1C(C(=O)NC(C)(C)C)N(C(=O)C1CCc2cc(F)ccc2O1)c1ccc(F)cc1 (stereo not drawn),40.3%,50.9%,54.4%,58.6%,20.2%,27.1%,71.9%,25.7%,33.2%
C=C1CCC2C3(C)COC(c4ccccc4F)OC3CCC2(C)C1CC(O)C1=CCOC1=O (stereo not drawn),42.1%,-18.8% (active),27.5%,-6.12% (active),15.2%,-59.4% (active),36.7%,45.3%,63.9%
CC(=O)Nc1cccc(-c2nc3cc(-c4ccc(O)cc4)ccc3n2C)c1,9.44% (active),-8.08% (active),11.1%,79.3%,6.65% (active),45.7%,88.2%,37.5%,7.83% (active)
CN(C)c1nc(NCCNS(=O)(=O)c2ccc(C3=Nc4c(N)nc(N)nc4NC(c4ccc(F)cc4)C3)cc2)nc(Nc2ccc(F)cc2)n1 (stereo not drawn),40.6%,48.7%,31%,39.4%,5.29% (active),30.6%,28.6%,24.5%,-40.7% (active)
C#CCOc1cc(N(CC)CC)ccc1C(C(=O)NC(C)(C)C)N(C(=O)C1CCc2cc(F)ccc2O1)c1ccccc1Br (stereo not drawn),55.6%,63.7%,50.6%,59.2%,28.7%,27.5%,93.5%,40.4%,38.2%
Cc1ccc2c(c1)nc(-c1ccccc1)n2CC(=O)N=Nc1c(O)[nH]c2ccc(Br)cc12,-46% (active),-72.1% (active),-33.4% (active),2.54% (active),-69.7% (active),-91.7% (active),-72% (active),-46% (active),-78.4% (active)
COc1cc(C2CC(c3ccc(S(=O)(=O)NCCNc4nc(Nc5ccc(F)cc5)nc(N(C)C)n4)cc3)=Nc3c(N)nc(N)nc3N2)cc(OC)c1OC (stereo not drawn),56.2%,62.8%,87.1%,96.3%,51.1%,82.6%,87.5%,95.5%,0.318% (active)
